# Results filed as inconclusive are left out. Unmarked numbers belong to inactive results. Activity calls are given as the source filed them. Calls come from the whole dose curve; as a rule, active = well fitted inhibition curve with a large enough effect; inconclusive = small, poorly fitted or top-dose-only effect; inactive = flat fitted curve, though single readings scatter.
# Key:
# [1] = Drug repurposing screens with cells derived from glioblastoma tumor samples (AID 1345199); conditions: GBM patient neurospheres viability, ATP luminescence, 48 h; note: nearly all actives have a fitted effect of over 40% in size
# Outline: (§1)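 Four patient lines of CD133+ GBM neurospheres were screened at several concentrations; hits were retested in those lines plus three slower-growing GBM lines, using 48-hour treatment and ATP-based viability.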
# astro = control astrocytes; assay: as above; conditions: viability, ATP luminescence, 48 h; series mostly up to 45.9 µM
# Outline: as §1
# [2] = at 45.9 µM (top of the series), tumour line B
# [3] = at 46.1 µM (top of the series), tumour line C
# [4] = at 45.9 µM (top of the series), tumour line D
# [5] = at 46 µM (top of the series), tumour line A
# [6] = at 20 µM (top of the series), tumour line C
# [7] = at 21.2 µM (top of the series), tumour line B
# [8] = at 21.2 µM (top of the series), tumour line D
# [9] = at 21.3 µM (top of the series), tumour line A
# % is set by controls: 0 for no effect and ±100 for the full control effect; potency is the fitted concentration of half-maximal effect.
smiles,measurement,setting,value
COC(=O)[C@H]1[C@H]2C[C@@H]3c4[nH]c5ccccc5c4CCN3C[C@H]2C[C@@H](OC(=O)c2cc(OC)c(OC)c(OC)c2)[C@@H]1OC,"activity, negative = cell killing",[1]; [2],-12.2%
same,"activity, negative = cell killing",[1]; [3],-12.2%
same,Potency,[1]; tumour line A,12.6 µM (active)
CC(=O)N[C@@H](CC(=O)N[C@@H](CCC(=O)O)C(=O)O)C(=O)O,"activity, negative = cell killing",[1]; [2],-3.93%
same,"activity, negative = cell killing",[1]; [4],0.816%
same,"activity, negative = cell killing",[1]; [3],6.84%
same,Potency,[1]; tumour line A,22.4 µM (active)
CCCC(=O)O[C@]1(C(=O)COC(C)=O)CC[C@H]2[C@@H]3C[C@H](F)C4=CC(=O)C=C[C@]4(C)[C@@]3(F)[C@@H](O)C[C@@]21C,"activity, negative = cell killing",[1]; [2],-13.7%
same,"activity, negative = cell killing",[1]; [4],-22.5%
same,"activity, negative = cell killing",[1]; [5],-29.1%
same,"activity, negative = cell killing",[1]; [3],-14.3%
C[C@]12O[C@H](C[C@]1(O)CO)n1c3ccccc3c3c4c(c5c6ccccc6n2c5c31)CNC4=O,"activity, negative = cell killing",[1]; [3],-97.6%
same,Potency,[1]; tumour line A,7.08 µM (active)
same,Potency,[1]; tumour line B,4.47 µM (active)
same,Potency,[1]; tumour line D,3.16 µM (active)
CCCCC(C)(O)C/C=C/[C@H]1[C@H](O)CC(=O)[C@@H]1CCCCCCC(=O)OC (stereo not given in full),"activity, negative = cell killing",[1]; [2],-29.2%
same,"activity, negative = cell killing",[1]; [4],-0.625%
same,"activity, negative = cell killing",[1]; [3],7.24%
C[C@@H]1[C@H](O)[C@@H](C)/C=C/C=C\C=C\C=C\C=C\C=C\C=C\[C@H](O[C@@H]2O[C@H](C)[C@@H](O)[C@H](N)[C@@H]2O)C[C@@H]2O[C@](O)(C[C@@H](O)C[C@@H](O)[C@H](O)CC[C@@H](O)C[C@@H](O)CC(=O)O[C@H]1C)C[C@H](O)[C@H]2C(=O)O (stereo in doubt),"activity, negative = cell killing",[1]; [2],-6.2%
same,"activity, negative = cell killing",[1]; [4],-9.92%
same,"activity, negative = cell killing",[1]; [5],-13.6%
same,"activity, negative = cell killing",[1]; [3],-5.87%
same,Potency,astro,inactive
CCOc1ccc2c(c1)C(C)=CC(C)(C)N2,"activity, negative = cell killing",[1]; [3],-10%
same,Potency,[1]; tumour line A,39.8 µM (active)
CCOC(=O)C1=C(C)NC(C)=C(C(=O)OCC)C1c1ccccc1C=CC(=O)OC(C)(C)C,"activity, negative = cell killing",[1]; [3],2.25%
same,Potency,[1]; tumour line A,2.24 µM (active)
same,Potency,[1]; tumour line D,12.6 µM (active)
CC(=O)N(CC(C)C(=O)O)c1c(I)cc(I)c(N)c1I (stereo not given),"activity, negative = cell killing",[1]; [6],-1.12%
same,"activity, negative = cell killing",[1]; [7],-5.01%
same,"activity, negative = cell killing",[1]; [8],-13.7%
same,"activity, negative = cell killing",[1]; [9],-23.8%
CC[N+](C)(C)Cc1ccccc1Br,"activity, negative = cell killing",[1]; [6],-2.45%
same,"activity, negative = cell killing",[1]; [7],0.866%
same,"activity, negative = cell killing",[1]; [8],-1.19%
same,"activity, negative = cell killing",[1]; [9],-11%
O=C(O)c1cc(=O)c2c3nc4ccccc4oc-3cc(=O)c2[nH]1,"activity, negative = cell killing",[1]; [2],-7.08%
same,"activity, negative = cell killing",[1]; [4],-5.52%
same,"activity, negative = cell killing",[1]; [5],-20.9%
same,"activity, negative = cell killing",[1]; [3],-22.4%
CC1=C(/C=C/C(C)=C/C=C/C(C)=C/CO)C(C)(C)CCC1,"activity, negative = cell killing",[1]; [2],-16.9%
same,"activity, negative = cell killing",[1]; [4],-16.1%
same,Potency,[1]; tumour line A,31.6 µM (active)
CC(C)N=c1cc2n(-c3ccc(Cl)cc3)c3ccccc3nc-2cc1Nc1ccc(Cl)cc1,"activity, negative = cell killing",[1]; [6],-8.51%
same,Potency,[1]; tumour line A,5.01 µM (active)
CC(=O)O[C@]1(C(C)=O)CC[C@H]2[C@@H]3CCC4=CC(=O)CC[C@]4(C)[C@@]3(F)[C@@H](O)C[C@@]21C,"activity, negative = cell killing",[1]; [2],-7.13%
same,"activity, negative = cell killing",[1]; [4],-7.73%
same,"activity, negative = cell killing",[1]; [5],6.04%
same,"activity, negative = cell killing",[1]; [3],8.8%
COCC(=O)Nc1cc(Sc2ccccc2)ccc1N=C(NC(=O)OC)NC(=O)OC,"activity, negative = cell killing",[1]; [3],-20.6%
same,Potency,[1]; tumour line A,6.31 µM (active)
C/C1=C2N=C(/C=C3N=C(/C(C)=C4\[N-][C@@](C)([C@@H]5N=C1[C@](C)(CCC(=O)NCC(C)OP(=O)(O)O[C@H]1[C@@H](O)[C@@H](n6cnc7cc(C)c(C)cc76)O[C@@H]1CO)[C@H]5CC(N)=O)[C@@](C)(CC(N)=O)[C@@H]4CCC(N)=O)[C@@](C)(CC(N)=O)[C@@H]\3CCC(N)=O)C(C)(C)[C@@H]/2CCC(N)=O.CC(=O)O.[Co] (stereo not given in full),"activity, negative = cell killing",[1]; [2],-15.2%
same,"activity, negative = cell killing",[1]; [4],-26.7%
same,"activity, negative = cell killing",[1]; [5],-29%
COc1ccc(C[C@@H](C)NC[C@H](O)c2ccc(O)c(NC=O)c2)cc1,"activity, negative = cell killing",[1]; [2],-17.2%
same,"activity, negative = cell killing",[1]; [4],5.61%
same,"activity, negative = cell killing",[1]; [3],-20.1%
same,Potency,[1]; tumour line A,12.6 µM (active)
Cc1ccccc1OCC(O)CNCCOc1ccc(C(N)=O)cc1 (stereo not given),"activity, negative = cell killing",[1]; [2],6.35%
same,"activity, negative = cell killing",[1]; [4],-24%
same,"activity, negative = cell killing",[1]; [3],-1.19%
same,Potency,[1]; tumour line A,17.8 µM (active)
same,Potency,astro,inactive
C=CC1=C(C)C2=CC3=NC(=C(CC(=O)[O-])C4=NC(=C(C)C4=C([O-])[O-])C=c4[n-]c(c(C)c4CC)=CC1=N2)C(CCC(=O)[O-])C3C.[Cu+2].[Na+].[Na+].[Na+] (stereo not given),"activity, negative = cell killing",[1]; [5],-28%
same,"activity, negative = cell killing",[1]; [3],10.7%
